According to PubChem BioAssay (EPA / NIEHS):
Values joined by “and” are separate entries in the source; they are usually repeats but may differ in a detail not shown here. Equal entries are not always repeated. Some structures have more than one record in an assay (separate samples or runs), and their calls can disagree. Active and inactive are the calls of the source. Rule for the calls: active = hit-call score of the fitted dose curve at least 0.9, where 1 is the maximum; inactive = score below 0.9.

Key:
[1] = APR_HepG2_CellLoss_72hr: Apredica 72-hour HepG2 Assay for Cell Loss (AID 2282915); conditions: high-content imaging
Outline: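 HepG2 cells exposed 72 h to compound at 0.39–200 uM (10 concentrations, duplicate) in 0.5% DMSO. Fixed with 3.7% formaldehyde and Hoechst 33342-stained. Imaged at 20x; nuclear count gives cell number, fitted bidirectionally versus DMSO.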

[2] = APR_HepG2_P-H2AX_72hr: Apredica 72-hour HepG2 Assay for H2AX Phosphorylation (AID 2282916); conditions: imaging, actives raise or lower the signal;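 note: phospho-histone H2A.x immunostain intensity per cell marking DNA damage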
Outline: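 Phospho-histone H2A.x immunofluorescence, multiplexed with Hoechst and c-Jun, quantified by high-content imaging. Compounds applied to HepG2 for 72 h across ten concentrations (0.39–200 uM, 0.5% DMSO), in duplicate; DMSO baseline.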

[3] = APR_HepG2_MitoMembPot_72hr: Apredica 72-hour HepG2 Assay for Mitochondrial Membrane Potential (AID 2282917); conditions: imaging, actives raise or lower the signal
Outline: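 HepG2 cells dosed 72 hr with compound at 0.39–200 uM in duplicate, 0.5% v/v DMSO final. Mitochondria stained with 250 nM MitoTracker Red CMXRos for 30 min before formaldehyde fixation, imaged by high-content fluorescence; bidirectional fit versus DMSO.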

[4] = APR_HepG2_MitoticArrest_72hr: Apredica 72-hour HepG2 Assay for Mitotic Arrest (AID 2282918); conditions: high-content imaging, actives raise or lower the signal
Outline: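 HepG2 cells were exposed for 72 hr to compound at 0.39–200 uM (10 concentrations, duplicate) in 0.5% v/v DMSO, fixed in 3.7% formaldehyde, immunostained for phospho-histone H3 with Hoechst 33342 and imaged by high-content fluorescence; bidirectional fits versus DMSO.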

[5] = APR_HepG2_MicrotubuleCSK_72hr: Apredica 72-hour HepG2 Assay for Microtubule CSK Stabilty (AID 2282919); conditions: HepG2 microtubule cytoskeleton, high-content imaging, actives raise or lower the signal
Outline: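 HepG2, 72 hr cmpd exposure, 0.39–200 uM (10 pts, duplicate), 0.5% DMSO. 3.7% formaldehyde fix, 0.5% Triton perm, anti-alpha-tubulin/Cy5 plus Hoechst. HCS fluorescence intensity; bidirectional fit vs DMSO baseline; taxol as positive control.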

[6] = APR_HepG2_P-H2AX_24hr: Apredica 24-hour HepG2 Assay for H2AX Phosphorylation (AID 2282920); conditions: high-content imaging, actives raise or lower the signal
Outline: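 HepG2 human liver cells were exposed for 24 hr to compounds at 0.39–200 uM in duplicate, with 0.5% v/v DMSO final. Fixed cells were immunostained for phospho-histone H2A.x plus Hoechst 33342, imaged by HCS fluorescence, and fitted bidirectionally against DMSO.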

[7] = APR_HepG2_StressKinase_72hr: Apredica 72-hour HepG2 Assay for Stress Kinase (AID 2282921); conditions: HepG2 stress kinase (phospho-c-Jun) imaging, actives raise or lower the signal
Outline: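 Stress kinase signal is phospho-c-Jun immunofluorescence (1:500 primary, Cy3 secondary) in fixed, permeabilized human HepG2 cells imaged at 20x. Exposure lasted 72 hr over ten concentrations from 0.39 to 200 uM, 0.5% DMSO, in duplicate. Bidirectional fit versus DMSO.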

[8] = APR_HepG2_StressKinase_24hr: Apredica 24-hour HepG2 Assay for Stress Kinase (AID 2282922); conditions: HepG2 stress kinase (phospho-c-Jun) imaging, actives raise or lower the signal
Outline: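 Read-out: phospho-c-Jun immunofluorescence (Cy3 secondary) quantified by high-content imaging at 20x, nuclei defined by Hoechst 33342. Human HepG2 liver cells dosed 24 hr, 0.39–200 uM, DMSO 0.5% v/v; gain or loss of signal fitted relative to DMSO.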

[9] = APR_HepG2_p53Act_72hr: Apredica 72-hour HepG2 Assay for p53 Activation (AID 2282923); conditions: high-content imaging, actives raise or lower the signal;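 note: average cellular p53 protein immunofluorescence intensity in HepG2 cells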
Outline: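 After 72 h with compound (ten points, 0.39 to 200 uM, final DMSO 0.5% v/v), fixed HepG2 cells were labelled with sheep anti-p53 and Hoechst 33342 and imaged; gain or loss versus DMSO scored.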

[10] = APR_HepG2_MitoMass_72hr: Apredica 72-hour HepG2 Assay for Mitochondrial Mass (AID 2282924); conditions: high-content imaging, actives raise or lower the signal;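 note: MitoTracker Red CMXRos stain intensity per cell imaged as mitochondrial mass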
Outline: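 Read-out: MitoTracker Red fluorescence intensity from automated imaging (20x, six fields per well) in human HepG2 liver cells. Dosing ran 72 hr, 0.39–200 uM, 0.5% DMSO; bidirectional curve fitting versus DMSO baseline.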

[11] = APR_HepG2_NuclearSize_72hr: Apredica 72-hour HepG2 Assay for Nuclear Size (AID 2282925); conditions: high-content imaging, actives raise or lower the signal
Outline: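 Read-out: nuclear diameter from Hoechst 33342 images (ArrayScan, 20x, six fields/well), via cell-cycle image analysis. HepG2 were dosed 0.39–200 uM for 72 hr in 0.5% DMSO. Bidirectional fit relative to DMSO.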

[12] = ATG_CMV_CIS: Attagene CIS-FACTORIAL HepG2 Assay for human CMV (Internal Marker) (AID 2282928); conditions: HepG2 CMV promoter reporter, transcription factor profiling; actives raise or lower the signal;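 note: endpoint acts as a background internal control marker rather than a target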
Outline: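 Readout: fluorescent reporter cDNA fragments separated by capillary electrophoresis after RT-PCR and HpaI cut. Cells: HepG2 carrying transfected cis-promoter reporter constructs, dosed 24 h. Endpoint serves as background internal-marker control, fit bidirectionally versus DMSO.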

[13] = ATG_DR4_LXR_CIS: Attagene CIS-FACTORIAL HepG2 Assay for human Liver X Receptor (LXR), DR4 submotif (AID 2282929); conditions: HepG2 Attagene DR4 cis-reporter, mRNA transcription; actives raise or lower the signal
Outline: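 HepG2 cells transiently transfected with cis-promoter-driven multiplexed reporter units (DR4 element) were dosed for 24 h. Reporter mRNA was quantified by RT-PCR, fluorescent primer extension, HpaI digestion and capillary electrophoresis; bidirectional fitting versus DMSO baseline.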

[14] = molecular target: Aryl hydrocarbon receptor (Homo sapiens) (UniProt P35869); assay: ATG_Ahr_CIS: Attagene CIS-FACTORIAL HepG2 Assay for human Aryl Hydrocarbon Receptor (Ahr) (AID 2282930); conditions: HepG2 AhR cis-factorial reporter transcription; actives raise or lower the signal
Outline: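 HepG2 cells transiently transfected with cis-element-driven multiplexed reporter units; endogenous AhR activity read as reporter mRNA 24 h after dosing, via RT-PCR, 6-FAM labelling, HpaI digestion and capillary electrophoresis. Bidirectional fit relative to DMSO.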

[15] = ATG_AP_2_CIS: Attagene CIS-FACTORIAL HepG2 Assay for human Activator Protein 2 (AP-2) (AID 2282932); conditions: HepG2 AP-2 cis-reporter, Attagene transcription factor profiling; actives raise or lower the signal
Outline: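 Liver-derived HepG2 line, cis-reporter system measuring endogenous factors; 24 h dosing; reporter mRNA detected by fluorescent RT-PCR and capillary electrophoresis.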

[16] = ATG_BRE_CIS: Attagene CIS-FACTORIAL HepG2 Assay for human Bone Morphogenetic Protein (BMP) Response Element (BRE) (AID 2282933); conditions: HepG2 BMP response element reporter, Attagene transcription factor profiling; actives raise or lower the signal
Outline: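 Endogenous transcription factor activity read in transiently transfected HepG2 cells after 24 h chemical exposure. Bidirectional curve fitting against DMSO; readout is reporter transcript level by RT-PCR with capillary electrophoresis of labelled products.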

[17] = ATG_CRE_CIS: Attagene CIS-FACTORIAL HepG2 Assay for human cAMP Responsive Element (CRE) binding protein 3 (AID 2282926); conditions: HepG2 CRE cis-reporter, Attagene multiplexed mRNA; actives raise or lower the signal
Outline: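 Capillary electrophoresis of 6-FAM-labelled, HpaI-digested PCR products quantified reporter transcripts. These came from HepG2 transiently transfected with cis-element reporters and exposed to test chemicals for 24 hours, with DMSO defining baseline activity.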

[18] = molecular target: CCAAT/enhancer-binding protein beta (Homo sapiens) (UniProt P17676); assay: ATG_C_EBP_CIS: Attagene CIS-FACTORIAL HepG2 Assay for human CCAAT/Enhancer Binding Protein (C/EBP) beta (AID 2282927); conditions: HepG2 Attagene cis-factorial transcription factor reporter; actives raise or lower the signal
Outline: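 HepG2 transiently transfected with multiplexed reporter units under cis-regulatory promoters reporting endogenous C/EBPb activity. After 24 h exposure, reporter mRNA assayed by RT-PCR, fluorescent labelling, HpaI digestion and capillary electrophoresis; bidirectional fitting versus DMSO.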

[19] = ATG_AP_1_CIS: Attagene CIS-FACTORIAL HepG2 Assay for human Activator Protein 1 (AP-1) (AID 2282931); conditions: HepG2 Attagene cis-factorial AP-1 reporter mRNA; actives raise or lower the signal
Outline: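 HepG2 cells transiently transfected with cis-element-driven multiplex reporter units; 24 h compound exposure. Reporter mRNA quantified by RT-PCR, FAM-labelled fragments resolved by capillary electrophoresis; bidirectional fit versus DMSO baseline.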

Measured: AC50

Sequence of Aryl hydrocarbon receptor (Homo sapiens) (P35869 whole entry, looked up): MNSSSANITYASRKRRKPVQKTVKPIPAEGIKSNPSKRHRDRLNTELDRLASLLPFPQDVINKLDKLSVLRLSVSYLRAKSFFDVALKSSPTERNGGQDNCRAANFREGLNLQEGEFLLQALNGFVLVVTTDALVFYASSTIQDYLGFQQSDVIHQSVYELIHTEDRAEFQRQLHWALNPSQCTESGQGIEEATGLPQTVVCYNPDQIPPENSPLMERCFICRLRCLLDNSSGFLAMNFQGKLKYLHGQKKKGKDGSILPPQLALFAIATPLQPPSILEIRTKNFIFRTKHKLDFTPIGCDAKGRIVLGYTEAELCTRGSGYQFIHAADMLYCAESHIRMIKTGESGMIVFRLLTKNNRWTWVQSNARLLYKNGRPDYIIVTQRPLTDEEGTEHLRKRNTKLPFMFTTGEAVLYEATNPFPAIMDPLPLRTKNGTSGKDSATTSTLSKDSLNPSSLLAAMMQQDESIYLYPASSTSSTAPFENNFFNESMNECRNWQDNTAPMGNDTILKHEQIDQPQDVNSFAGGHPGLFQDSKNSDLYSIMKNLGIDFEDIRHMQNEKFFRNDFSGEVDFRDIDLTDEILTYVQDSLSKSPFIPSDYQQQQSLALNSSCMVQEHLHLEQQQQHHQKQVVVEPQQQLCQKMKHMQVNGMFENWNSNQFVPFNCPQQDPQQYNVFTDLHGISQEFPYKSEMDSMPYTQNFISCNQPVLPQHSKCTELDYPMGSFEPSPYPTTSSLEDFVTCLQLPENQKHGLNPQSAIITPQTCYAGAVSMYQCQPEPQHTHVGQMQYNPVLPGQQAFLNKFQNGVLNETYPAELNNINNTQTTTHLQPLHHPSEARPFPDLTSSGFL
Sequence of CCAAT/enhancer-binding protein beta (Homo sapiens) (P17676 whole entry, looked up): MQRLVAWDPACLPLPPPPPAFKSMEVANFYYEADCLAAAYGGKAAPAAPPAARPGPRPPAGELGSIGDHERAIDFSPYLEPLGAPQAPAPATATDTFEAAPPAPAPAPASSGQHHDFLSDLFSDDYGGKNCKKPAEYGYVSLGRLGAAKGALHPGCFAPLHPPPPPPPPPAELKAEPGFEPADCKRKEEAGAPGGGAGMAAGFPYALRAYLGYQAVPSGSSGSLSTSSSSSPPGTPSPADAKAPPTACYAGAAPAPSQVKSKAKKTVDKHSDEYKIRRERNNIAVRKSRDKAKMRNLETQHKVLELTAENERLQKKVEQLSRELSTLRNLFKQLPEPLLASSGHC

O=C(c1ccc(OCCN2CCCCC2)cc1)c1c(-c2ccc(O)cc2)sc2cc(O)ccc12
active: [12] 14.8 µM and 7.91 µM | [13] 20.3 µM and 19.9 µM | [14] 19.3 µM | [15] 11.1 µM and 15.4 µM
inactive: [1] | [2] | [3] | [4] | [5] | [6] | [7] | [8] | [9] | [10] | [11] | [12] | [13] | [14] | [15] | [16]

CC(C)=CCCC(C)=CC(=O)O
inactive: [17] | [18] | [12] | [13] | [14] | [19] | [15] | [16]

CC(CO)(CO)[N+](=O)[O-]
inactive: [17] | [18] | [12] | [13] | [14] | [19] | [15] | [16]

C=C1CC/C=C(\C)CC[C@@H]2[C@@H]1CC2(C)C
inactive: [18] | [14] | [19] | [15] | [16]
active: [17] 124 µM | [12] 42.4 µM | [13] 61.3 µM

CCC(C)(C)c1cc(O)c(C(C)(C)CC)cc1O
inactive: [14] | [19] | [15] | [16]
active: [17] 5.39 µM | [18] 19.8 µM | [12] 54.3 µM | [13] 26.7 µM

CC(C)CCOC(=O)CC(C)C
inactive: [17] | [18] | [12] | [13] | [14] | [19] | [15] | [16]

CC(=O)Oc1c(C)c(C)c2c(c1C)CC[C@@](C)(CCC[C@H](C)CCC[C@H](C)CCCC(C)C)O2
inactive: [17] | [18] | [12] | [13] | [14] | [19] | [15] | [16]

NC(=O)c1c(Cl)cccc1Cl
active: [14] 55.4 µM
inactive: [17] | [18] | [12] | [13] | [19] | [15] | [16]

CC1=CC[C@@H](C(C)(C)O)CC1
inactive: [17] | [18] | [12] | [13] | [14] | [19] | [15] | [16]

CC(=O)CCC=C(C)CCC=C(C)C
inactive: [17] | [18] | [12] | [13] | [14] | [19] | [15] | [16]

CCCCCCCCCOS(=O)(=O)O
inactive: [17] | [18] | [12] | [14] | [19] | [15] | [16]
active: [13] 78.7 µM

CC(=N[Si](C)(C)C)O[Si](C)(C)C
inactive: [17] | [18] | [12] | [13] | [14] | [19] | [15] | [16]
